# Tests used:
# Experiment in all cases: PBM binding z-score (relative to random genomic background probes); higher = stronger binding; sequences stand for … in GC…GCGATTGACAGCGTAGAATGAAGG
# [1] = system: FXR:RXRa (NR concentration 270 nM, RXRa partner concentration 90 nM)
# In short: (§1)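 Custom Agilent 4×180K protein-binding microarrays carried double-stranded probes, each with a 34-nt variable region. These regions held direct-repeat seeds, single-nucleotide variants, half-site ablations and random human genomic background sequences. Ligand-free nuclear receptor dimers were incubated on the arrays for 1 h, antibodies against each partner (one per run) detected binding, and scanned fluorescence was regression-normalized. Binding z-scores take the random background probes as reference.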
# [2] = system: LXRa:RXRa (NR concentration 270 nM, RXRa partner concentration 90 nM)
# In short: as §1
# [3] = system: LXRa homodimer (NR concentration 270 nM)
# In short: as §1
# [4] = system: LXRb:RXRa (NR concentration 270 nM, RXRa partner concentration 90 nM)
# In short: as §1
# [5] = system: LXRb homodimer (NR concentration 270 nM)
# In short: as §1
# [6] = system: PPARa:RXRa (NR concentration 270 nM, RXRa partner concentration 90 nM)
# In short: as §1
# [7] = system: PPARg:RXRa (NR concentration 180 nM, RXRa partner concentration 90 nM)
# In short: as §1
# [8] = system: PPARg:RXRa 270nM:90nM, anti-RXR (NR concentration 270 nM, RXRa partner concentration 90 nM)
# In short: as §1
# [9] = system: PPARg:RXRa 30nM:10nM, anti-RXR (NR concentration 30 nM, RXRa partner concentration 10 nM)
# In short: as §1
# [10] = system: PPARg:RXRa 90nM:30nM, anti-RXR (NR concentration 90 nM, RXRa partner concentration 30 nM)
# In short: as §1
# [11] = system: PPARg:RXRa DBDmut IVT, anti-RXR (DBD mutation: RXRa K156A/R161A, NR concentration 270 nM, RXRa partner concentration 90 nM)
# In short: as §1
# [12] = system: PPARg:RXRa IVT, anti-PPARg (NR concentration 270 nM, RXRa partner concentration 90 nM)
# In short: as §1
# [13] = system: PPARg DBDmut:RXRa IVT, anti-PPARg (DBD mutation: PPARg1 K132A/R137A, NR concentration 270 nM, RXRa partner concentration 90 nM)
# In short: as §1
# [14] = system: PPARg DBDmut IVT, anti-PPARg (DBD mutation: PPARg1 K132A/R137A, NR concentration 270 nM)
# In short: as §1
# [15] = system: PPARg homodimer (NR concentration 180 nM)
# In short: as §1
# [16] = system: PXR:RXRa (NR concentration 270 nM, RXRa partner concentration 90 nM)
# In short: as §1
# [17] = system: PXR homodimer (NR concentration 270 nM)
# In short: as §1
# [18] = system: RARa:RXR (NR concentration 270 nM, RXRa partner concentration 90 nM)
# In short: as §1
# [19] = system: RARa homodimer (NR concentration 270 nM)
# In short: as §1
# [20] = system: RARb:RXRa (NR concentration 270 nM, RXRa partner concentration 90 nM)
# In short: as §1
Sequence,PBM binding z-score [1],PBM binding z-score [2],PBM binding z-score [3],PBM binding z-score [4],PBM binding z-score [5],PBM binding z-score [6],PBM binding z-score [7],PBM binding z-score [8],PBM binding z-score [9],PBM binding z-score [10],PBM binding z-score [11],PBM binding z-score [12],PBM binding z-score [13],PBM binding z-score [14],PBM binding z-score [15],PBM binding z-score [16],PBM binding z-score [17],PBM binding z-score [18],PBM binding z-score [19],PBM binding z-score [20]
CCAGACAGGTGAAAGGTAACTAAGTCTGGTACGC,0.301,0.559,-0.431,0.84,-0.415,3.31,5.33,6.03,4.37,6.14,1.58,2.54,-0.18,-0.253,0.909,0.819,0.101,1.81,0.324,1.14
CCTACTAGGCCATTCAGAGGTCATTGATCATATG,3.52,4.52,7.03,4.15,1.58,4.04,3.11,3.87,1.41,3.08,5.98,5.01,1.66,0.481,2.94,4.79,3.44,4.84,1.44,3.45
TCTGCTAGGTCAGTTGGTCAGTTAACGAGCTGCC,0.865,0.257,-0.414,0.323,0.405,1.37,0.334,1.33,0.985,1.08,2.93,2.98,1.52,0.61,0.428,-0.000879,-0.602,0.398,-1.15,3.3
TCATATAGGTAAACAGGTGAGAGTCCGTAAGTTA,0.963,0.822,0.145,0.682,0.166,2.04,2.39,3.16,3.77,3.41,4.89,4.22,0.855,1.05,0.708,0.6,0.674,0.689,1.25,0.677
CAGCCTAGGTCAGGGCCAGCATAGGAGGAACGTT,1.52,0.758,-0.392,0.314,-1.18,1.98,0.816,1.02,-0.543,0.19,1.28,1.44,-0.858,-1.51,0.398,0.0493,-0.664,0.806,-0.366,3.37
ACTATTAGTTGAGACGAGGGCAAACGATAGGTTG,0.392,0.212,0.35,0.169,0.32,0.382,0.773,0.206,0.117,0.161,0.0525,0.456,1.03,1.15,0.189,1.83,0.478,0.637,0.392,0.841
TCTAGCAGGCCAGAGGGTCACTCACGAGGTACGG,0.586,0.658,-0.609,1.13,-1.2,2.2,1.46,2.63,1.82,2.54,0.776,0.783,-0.376,-1.19,1.31,1.51,-0.605,2.52,-0.397,2.25
TATACAGGGTCAAAGGCTAGAGTACGAATGTCGA,7.16,6.17,2.74,4.84,2.57,5.93,7.9,7.07,5,6.71,2.33,4.88,1.73,2.03,3.15,4.01,1.01,5.02,1.11,4.53
CCAGACAGGTGAGAAGGTGACTCAGCCTCGATTA,0.0148,-0.0121,-0.103,0.201,-0.178,0.868,0.495,0.694,-0.409,0.222,1.19,0.996,0.0696,-0.454,0.821,-0.175,0.603,0.235,0.708,1.02
ACTATTAGTTGAGACAAGGGCAACCGATAGGTTG,0.264,-0.00254,-0.143,-0.136,0.202,0.0106,0.795,0.412,0.214,0.411,-0.102,0.38,0.684,0.362,1.21,0.594,0.47,0.553,0.821,1.17
GCTCGGAGGACAAAGTCAGAGCTTTGTCCGTAGA,-0.547,-0.56,-0.429,-0.512,-0.588,-0.568,-1.55,-0.786,-1.61,-0.843,-1.01,-0.327,-0.892,-1.25,-0.791,-0.547,-0.9,-0.547,-1.22,0.845
TAGCCTAGGTCAGATCGGGCCAGTAGACGCTATA,2.39,0.985,-0.414,0.183,-0.713,1.45,0.406,0.586,-0.637,0.224,0.0206,1.03,-0.87,-1.34,0.0238,0.619,-0.847,0.622,-1.52,2.99
ACAGACAGGTTAGTGAAGGTAACTCAGCTGGACG,0.616,0.393,-0.196,-0.21,-0.3,0.259,0.68,0.049,-0.22,0.0314,0.174,0.407,0.284,0.465,0.573,-0.0921,-0.25,0.306,0.0654,0.755
CCTCGGAGGACGACAGGAGGTCAGAGCTGCCAGA,0.759,1.38,0.305,1.13,-0.711,1.8,0.288,0.213,-0.596,-0.215,-0.728,-0.00812,-0.427,-1.79,1.19,1.89,-0.155,2.06,0.247,2.18
CGTCCAACGTCAGAGAGGTCAGTGAATGCCGAGT,1.61,1.76,0.849,1.75,-0.287,2.31,0.391,0.537,-0.521,-0.194,0.129,0.706,-0.788,-0.969,1.24,2.74,0.717,2.53,0.224,2.92
AAAACGAGGGCAATGAGTTGATAGCACGGGTGGC,0.531,0.364,-0.353,-0.0182,-0.657,1.55,2.02,1.44,0.0987,0.879,5.04,3.79,1.2,0.681,0.0756,1.86,4.72,0.593,-0.42,2.18
TCTCGGAGTACACGAAGGTCAGAGCTTTCCAGAG,0.57,0.884,-0.152,1.09,-1.07,1.84,0.351,1.35,1.91,1.7,1.19,0.734,-1.26,-1.48,1.11,2.01,0.814,2,-0.696,2.58
GCGACTGGGGAAAAGCAGGTTACCATAAGGTTGG,-0.282,-0.412,-0.496,0.0547,-1.04,0.442,0.406,0.154,-0.554,0.0241,0.483,0.632,-0.499,-1.11,0.255,-0.0375,-0.35,0.407,-0.675,-0.16
